Among all 310,000 compounds or so, about 14,000 (4.5%) showed an effect of 50% or more. The effect is printed as a negative number. The list comes from a sample in which strong results are over-represented; it also holds similar structures and randomly drawn compounds.
target: human ether-à-go-go-related gene (hERG) potassium channel (human, UniProt Q12809); experiment: primary screen, population patch clamp on CHO cells stably expressing hERG; higher = less effect of the substance
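Further: peak tail current of the secondary pulse compared with the same well before compound.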

human ether-à-go-go-related gene (hERG) potassium channel, sequence (Q12809 whole entry, looked up): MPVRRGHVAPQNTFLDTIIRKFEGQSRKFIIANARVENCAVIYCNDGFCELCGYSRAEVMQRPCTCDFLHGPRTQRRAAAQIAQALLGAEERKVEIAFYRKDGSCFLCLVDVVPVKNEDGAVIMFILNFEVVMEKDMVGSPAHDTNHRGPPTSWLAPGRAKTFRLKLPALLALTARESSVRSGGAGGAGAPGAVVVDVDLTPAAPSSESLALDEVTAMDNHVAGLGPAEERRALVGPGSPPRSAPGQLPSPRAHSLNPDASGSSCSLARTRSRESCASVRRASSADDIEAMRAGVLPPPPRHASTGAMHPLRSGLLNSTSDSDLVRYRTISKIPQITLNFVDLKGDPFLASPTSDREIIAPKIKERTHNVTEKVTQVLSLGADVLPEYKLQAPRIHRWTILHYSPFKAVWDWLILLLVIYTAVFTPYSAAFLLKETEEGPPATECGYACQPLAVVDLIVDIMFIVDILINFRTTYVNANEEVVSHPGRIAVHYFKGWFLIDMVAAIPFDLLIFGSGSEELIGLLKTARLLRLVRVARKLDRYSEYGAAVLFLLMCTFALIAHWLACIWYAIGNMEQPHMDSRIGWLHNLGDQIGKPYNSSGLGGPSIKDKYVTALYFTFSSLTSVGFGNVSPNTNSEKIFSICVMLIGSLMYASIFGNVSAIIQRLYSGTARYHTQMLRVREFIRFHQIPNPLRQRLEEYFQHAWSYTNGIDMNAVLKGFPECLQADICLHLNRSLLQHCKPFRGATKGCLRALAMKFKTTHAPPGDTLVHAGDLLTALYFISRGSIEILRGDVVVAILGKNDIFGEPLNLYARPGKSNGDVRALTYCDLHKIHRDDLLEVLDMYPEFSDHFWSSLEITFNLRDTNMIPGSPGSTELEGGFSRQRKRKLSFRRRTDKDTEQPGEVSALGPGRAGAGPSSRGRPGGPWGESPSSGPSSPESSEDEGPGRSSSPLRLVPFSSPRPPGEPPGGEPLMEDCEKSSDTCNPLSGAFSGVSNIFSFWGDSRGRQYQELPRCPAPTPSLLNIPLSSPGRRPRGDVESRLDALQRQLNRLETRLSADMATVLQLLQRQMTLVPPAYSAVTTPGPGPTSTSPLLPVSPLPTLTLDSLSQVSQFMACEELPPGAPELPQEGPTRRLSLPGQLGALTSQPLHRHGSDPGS

Row | Structure (SMILES) | hERG current change (%, negative = inhibition) at 10uM [%]
1 | Cc1ccccc1C(=O)NC(NC(=S)Nc1ccc(S(N)(=O)=O)cc1)C(Cl)(Cl)Cl (centres unmarked) | 19.3
2 | CCOC(=O)N1CCN(Cc2ccccn2)CC1.O=C(O)C(=O)O | 0.59
3 | COc1ccc(CN(C)C(=O)CCCNC(=O)c2ccc(Cl)cc2)cc1 | -26.6
4 | COC(=O)c1ccc(N2C(=O)Nc3ccccc3N2O)cc1 | 12.5
5 | Oc1ccc(C(c2nnnn2CCc2ccccc2)N2CCN(c3nc4ccccc4s3)CC2)cc1 (centres unmarked) | 9.25
6 | CCN(CC)CCCNC(=O)Cn1cnc2ccc(S(=O)(=O)N3CCC(C)CC3)cc2c1=O | -0.31
7 | O=C(NCc1ccccc1)c1ccc2nc(-c3ccco3)c(-c3ccco3)nc2c1 | -10.7
8 | CC(=C/c1ccco1)/C=N/NC(=O)CSc1nnc(SCc2ccc(C)cc2)s1 | -3.37
9 | N#CCN1CCN(CC(=O)Nc2ccc(OCc3ccccc3)cc2)CC1 | -4.27
10 | Cc1ccc(CCN2CC(C(=O)NCc3ccc4c(c3)OCO4)CC2=O)cc1 (centres unmarked) | -37.2
11 | Cn1nc(C(C)(C)C)c([N+](=O)[O-])c1C(=O)N1CCOCC1 | 17.3
12 | O=S(=O)(c1ccc(Cl)cc1)N1CCC(N2CCCCCC2)CC1 | -49.9
13 | CC1CCCN(CCCNC(=O)C2CCCN(c3ncnc4c3nc3n4CCCCC3)C2)C1 (centres unmarked) | -4.72
14 | O=C(CSc1nnc2c(n1)[nH]c1ccc(F)cc12)N1CCOCC1 | 5.63
15 | COCC(=O)Nc1ccc(S(=O)(=O)Nc2ccccn2)cc1 | 17.8
16 | CCN=C1SC(CC(=O)NCC)C(=O)N1CC (centres unmarked) | -12.5
17 | CCOC(=O)N1CCC(NC(=O)c2cc(S(=O)(=O)N3CCC4(CC3)OCCO4)ccc2F)CC1 | -6.9
18 | CCOC(=O)C1(CCOC)CCN(Cc2cnc(-c3cccc(C)c3)nc2)CC1 | -5.81
19 | COC(=O)c1ccc(C(=O)OC)c(NC(=O)CN(C)Cc2ccc(Cl)c(Cl)c2)c1 | 5.46
20 | Cc1cc(C)c2c(c1)/C(=N/NC(=O)c1cc(C)oc1C)CCC2 | 6.66
21 | Cc1cccn2c(=O)c3cc(C(=O)NCCN4CCOCC4)c(=N)n(CCc4ccccc4)c3nc12 | -75
22 | O=C(Nc1cccc(Cl)c1)c1cc(S(=O)(=O)N2CCCCC2)c[nH]1 | -9.13
23 | CCN1CCN(CCOCCOc2ccccc2-c2ccccc2)CC1.O=C(O)C(=O)O | -35.6
24 | Cc1ccccc1C(=O)Nc1cccc(-c2ccc3nncn3n2)c1 | -2.94

Row | Structure (SMILES) | hERG current change (%, negative = inhibition) at 10uM [%]
25 | COCCCN1CCN(C2Cc3ccccc3Sc3ccc(Cl)cc32)CC1.O=C(O)/C=C\C(=O)O (centres unmarked) | -73.5
26 | O=C1N(c2ccc(Cl)c(Cl)c2)CN(Cc2ccccc2)CN1n1cnnc1 | -25.9
27 | CC(NCC(O)c1ccc([N+](=O)[O-])cc1)C12CC3CC(CC(C3)C1)C2 (centres unmarked) | -69.4
28 | COc1ccc(-c2oc3cccnc3c2C#CCO)cc1 | 9.84
29 | CC(C)c1ccc(NC(=O)NCc2ccc3c(c2)OCO3)cc1 | 13.4
30 | O=C(CCS(=O)(=O)c1cccc2nonc12)NCCc1ccccc1Cl | -7.38
31 | C=CCn1c(C)cc(C(=O)COC(=O)c2cncc(Br)c2)c1C | -55.9
32 | CCOC(=O)c1sc(=NC(=O)c2cccc(C)c2)n(C)c1C | 8.38
33 | COC(=O)CC1(CC(=O)OC)C(=O)N(c2ccccc2)C(=O)N(c2ccccc2)C1=O | 11.7
34 | Cc1cc(C)nc(NC(=O)CSc2nc3ccccc3s2)n1 | 2.88
35 | CC(C(=O)OCC(=O)c1ccc([N+](=O)[O-])cc1)N1C(=O)C2C3CCC(C3)C2C1=O (centres unmarked) | -54
36 | O=C(c1cc(C2CC2)nn1-c1ccccc1)N1CCN(S(=O)(=O)c2cccc(F)c2)CC1 | -28.1
37 | O=C(NCc1ccco1)c1ccc(Cl)c(S(=O)(=O)N2CCCC2)c1 | -9.61
38 | CC(=O)Nc1ccc(OCC(O)CN2CCN(c3ccccc3Cl)CC2)cc1 (centres unmarked) | -50.2
39 | COc1ccccc1/C=C1\SC(=O)N(CC(=O)N(C)C2CCS(=O)(=O)C2)C1=O (centres unmarked) | 11.5
40 | Cc1cc(C)c2c(C)c(C(=O)Nc3c(C)n(C)n(-c4ccccc4)c3=O)oc2c1 | -16.7
41 | CC(C(=O)N1CCN(c2ccccc2F)CC1)c1ccc([N+](=O)[O-])cc1 (centres unmarked) | -68.4
42 | CCCNC(=O)Cn1c(=O)oc2cc(S(=O)(=O)N3CCCC3)ccc21 | 11.9
43 | COc1ccc(C(=O)CN2C(=O)c3ccccc3C2=O)cc1 | 7.16
44 | Cc1cc(C(=O)N(C)C2CCCCC2)no1 | 11.7
45 | Cc1ccsc1CN(C)C(=O)CN1C(=O)NC(c2ccccc2)(c2ccccc2)C1=O | -21.5
46 | Cc1ccc(NC(=O)C2CCCN(c3ncnc4c3nc3n4CCCCC3)C2)cc1Cl (centres unmarked) | -6.39
47 | CCCNC(=S)Nc1ccc(Cl)cc1C | 1.16
48 | O=c1cc(N2CCN(c3ccccc3F)CC2)[nH]c(=O)n1-c1ccc(Br)cc1 | -16.7

Row | Structure (SMILES) | hERG current change (%, negative = inhibition) at 10uM [%]
49 | Cl.NS(=O)(=O)c1ccc(CCNCc2ccccc2OCc2ccc(Cl)cc2)cc1 | -73.1
50 | CC1CCN(CC(O)COC2CC(C)CCC2C(C)C)CC1.Cl (centres unmarked) | -70.4
51 | Cc1c(C(=O)NCc2ccccc2)oc2ccc(S(=O)(=O)N3CCCC3)cc12 | 2.65
52 | COc1ccc(C)cc1NC(=O)NNC(=O)c1cc2ccccc2cc1O | 12.1
53 | O=C1CSC(c2cccnc2)N1c1ccccc1 (centres unmarked) | 13
54 | CN(C)S(=O)(=O)c1ccc(N2CCCC2)c(C(=O)Nc2nc(-c3cc(F)ccc3F)cs2)c1 | 0.334
55 | CCN1CCN(c2ccc(NC(=O)c3ccccc3F)cc2Cl)CC1 | -70.1
56 | CC(C)Oc1ccc(C(=O)OCC(=O)N2CCCc3ccccc32)cc1 | 6.85
57 | Cc1cc(C)cc(OCC(=O)Nc2ccc(CN3CCCCC3)cc2)c1 | -43.7
58 | CC1(c2nnc(-c3ccccc3)o2)CC(c2c(Cl)cccc2Cl)=NO1 (centres unmarked) | 23.4
59 | CC(=O)Oc1ccc(/C=N/NC(=O)c2ccc(N(C)S(=O)(=O)c3ccccc3)cc2)cc1 | 12.8
60 | Cc1ccccc1OCC(=O)OCn1nnc2ccccc2c1=O | 19.6
61 | Cc1c(N2C(=O)/C(=C\C3CC=CCC3)SC2=S)c(=O)n(-c2ccccc2)n1C (centres unmarked) | -6.68
62 | CCOC(=O)C1CCCN(C(=O)c2sc3nc(-c4ccc(F)cc4)cn3c2C)C1 (centres unmarked) | -72.9
63 | O=[N+]([O-])c1cccnc1S(=O)(=O)c1ccccc1 | 15.9
64 | Cc1ccc(C(=O)Nc2nnc(Cc3ccccc3)s2)cc1 | 9.35
65 | COc1cccc(C(=O)C2CCCN(C/C=C/c3ccccc3OC)C2)c1 (centres unmarked) | -68.4
66 | Clc1ccc(-c2csc(N/N=C/c3cccnc3)n2)c(Cl)c1 | -11.9
67 | CCCCCCS(=O)[C@H]1CS(=O)(=O)C[C@@H]1S(=O)CCCCCC (some centres unmarked) | -66.7
68 | CC(NC(=O)c1cc(-c2ccccc2)nc2ccccc12)C1CCCO1 (centres unmarked) | -11
69 | O=C(CSC1CN(C(c2ccccc2)c2ccccc2)C1)N/N=C/c1ccccc1 | 1.64
70 | O=C(CSc1ccccc1)NC(=O)NCc1ccccc1 | 5.87
71 | Cc1ccc(OCC(=O)N2CCN(C3CCC(c4ccccc4)CC3)CC2)cc1.O=C(O)C(=O)O (centres unmarked) | -62.8
72 | CC(=NCCCn1ccnc1)c1c(-c2ccccc2)[nH]n(-c2nc3ccccc3s2)c1=O | -70.8

Row | Structure (SMILES) | hERG current change (%, negative = inhibition) at 10uM [%]
73 | CCOc1ccc(-n2ccnc2SCC(=O)N2CCCc3ccccc32)cc1 | -13.7
74 | COc1ccccc1-c1ccc(C(=O)O)o1 | 7.06
75 | CCOC(=O)N1CCC(NC(=O)CC(NS(=O)(=O)c2ccc(Cl)cc2)c2ccco2)CC1 (centres unmarked) | -53
76 | Cc1nc(NC(=O)C2CCCCC2C(=O)O)sc1C (centres unmarked) | 12
77 | CCCn1c(SCC(=O)NCc2ccco2)nnc1-c1ccncc1 | 19.9
78 | CC(NC(=O)C(=O)N1CCOCC1)C(c1cccs1)N1CCN(c2ccccc2)CC1 (centres unmarked) | 8.31
79 | COc1cccc(-c2ccc(NC(=O)C3CCCN(Cc4cc(C)[nH]n4)C3)cc2)c1 (centres unmarked) | -36.5
80 | O=S(=O)(Nc1ccc(Br)cc1)c1cccc(NC(=S)NCCN2CCOCC2)c1 | 3.16
81 | CC(CC(=O)N1CCN(c2ccc(C(F)(F)F)cn2)CC1)n1ccnc1 (centres unmarked) | -66.2
82 | CC(C)c1ccc(N(C(=O)c2ccco2)C(C(=O)NC2CCCC2)c2cccnc2)cc1 (centres unmarked) | -25.3
83 | O=C(Nc1cccc(S(=O)(=O)N2CCCC2)c1)c1ccccc1OC(F)F | -13.7
84 | Brc1ccc(Nc2c3c(nc4ncnn24)CCC3)cc1 | -21.4
85 | CCCCCCCCCCCC(=O)N/N=C/c1ccco1 | -11.2
86 | CCN1CCN(c2ccc(S(=O)(=O)N3CCOCC3)cc2NC(=O)C(C)Oc2ccc(F)cc2)CC1 (centres unmarked) | -57.4
87 | CC(C)OCCCn1c(=N)c(S(=O)(=O)c2ccccc2)cc2c(=O)n3ccccc3nc21 | -43.6
88 | COc1ccc(NC(=O)c2ccc(-n3c(C)ccc3C)cc2)c(OC)c1 | -24.3
89 | CCC[C@H](CN[C@@H](CNC)[C@H](C)O)NCCc1ccc(OC)cc1 | 2.16
90 | O=C(NCc1cccc(Cl)c1)C1CCCN(c2ncnc3c2nc2n3CCCCC2)C1 (centres unmarked) | -73.5
91 | Cc1cccc(Cn2c(N3CCN(CCO)CC3)nc3c2c(=O)[nH]c(=O)n3C)c1 | -23.5
92 | O=C(O)c1cccc(CN2C(=O)SC(Nc3ccccc3)C2=O)c1 (centres unmarked) | 2.16
93 | CC(C)(C)P(=O)(c1ccncc1)N1CCCC1 (centres unmarked) | 2.14
94 | CCOC(=O)C1CCCN(C(=O)c2cc3c(-c4cccc(OC)c4)nn(C)c3s2)C1 (centres unmarked) | -60.7
95 | CCCn1c(Nc2cccc(OC)c2)nc2ccccc21 | 14.8
